PubChem BioAssay (Tox21)
Where “and” joins values, the source holds several entries; their conditions need not be identical. Equal values may be shown once. Values without a mark were called inactive. Where a call stands in place of a potency, no number is given. Calls of active or inactive are those of the source. Calls come from the whole dose curve; as a rule, active = well fitted curve in the direction sought with a large enough effect in the repeat runs; inconclusive = weak or mixed curves; inactive = flat fitted curve, though single readings scatter.

test: qHTS assay to test for compound auto fluorescence at 590 nm (red) in HepG2 cell free culture (AID 720684); settings: cell-free medium autofluorescence, red 540/590 nm; series mostly up to 91.3 µM
Text: U.S. Tox21 Program National Center for Advancing Translational Sciences [NCATS] NIH Chemical Genomics Center [NCGC] U.S. Environmental Protection Agency [EPA] National Institutes of Environmental Health Sciences [NIEHS] National Toxicology Program [NTP] U.S. Food and Drug Administration [FDA] Tox21 Assay Overview: Compound auto fluorescence often interferes with screening of the compound library against various biological targets and signaling pathways. Some of these compounds may have fluorophoric properties. Such properties may interfere with the assay outputs resulting in false positives and/or negatives. To decrease such complications and ensure the compound activities are relevant in terms of biological response, the Tox21 10K compound library was screened for auto fluorescence. From the fluorophores used as reporter signals in our screening assays, the auto fluorescence equivalencies of compounds against three fluorophores have been evaluated: Triamterene, Fluorescein and Rose Bengal sodium for blue, green and red fluorescence, respectively. The fluorescence intensities were measured using Excitation/Emission wavelengths at 405/460nm, 485/535nm and 540/590nm for blue, green and red labels, respectively. This assay includes the red fluorescence data.
Tox21 Assay Protocol Summary: 5 uL of culture medium (MEM containing 10% FBS) per well was dispensed into black wall/clear bottom 1536-well plates using a Multidrop Combi Dispenser (ThermoFisher Scientific, Waltham, MA). After 23 nL compound or DMSO vehicle was transferred into assay plate by a pintool work station (Kalypsys, San Diego, CA), fluorescence intensities in the assay plates were measured by an Envision (PerkinElmer, Shelton, CT) plate reader using three labels for measuring blue, green and red fluorescence at […] 460, 535 and 590nm respectively.

SMILES	Potency	fluorescence, % of Rose Bengal
O=c1oc(=O)c2cc3c(=O)oc(=O)c3cc12	inactive	
O=C(OCc1ccccc1)c1ccccc1O	inactive	
O=CCCCC=O	inactive	
CC1=CCC(C(C)(C)O)CC1 (stereo not given)	inactive	
CCCC(=O)O	inactive	
CN(C)CCC=C1c2ccccc2CCc2ccccc21	inactive	
c1ccc2sc(SSN3CCOCC3)nc2c1	inactive	
CCCc1c(OCCCCc2nn[nH]n2)ccc(C(C)=O)c1O	inactive	
CCCCc1oc2ccccc2c1C(=O)c1cc(I)c(OCCN(CC)CC)c(I)c1	inactive	
O=S(=O)(O)c1ccc(O)cc1	inactive	
O=[N+]([O-])c1ccc2c(c1)Cc1ccccc1-2	inactive	
CCCCC(CC)COCC1CO1 (stereo not given)	inactive	
CC(C)(C)NC(=O)[C@H]1CC[C@H]2[C@@H]3CC[C@H]4NC(=O)C=C[C@]4(C)[C@H]3CC[C@]12C	inactive	
c1ccc2c(c1)Oc1ccccc1S2	inactive	
CN1C(C(=O)Nc2ccccn2)=C(O)c2ccccc2S1(=O)=O	inactive	
COC(=O)Nc1nc2ccc(S(=O)c3ccccc3)cc2[nH]1 (stereo not given)	inactive	
CC(=O)C1(C)CC2=C(CCCC2(C)C)CC1C (stereo not given)	inactive	
Nc1ccccc1N	inactive	
OC1CCCCCCCCCCC1	inactive	
CC1=CC2C3CC(C=C3C)C2C1 (stereo not given)	inactive	

SMILES	Potency	fluorescence, % of Rose Bengal
COC(C)COC(C)COC(C)CO (stereo not given)	inactive	
O=CCc1ccccc1	inactive	
Cc1c(OCC(F)(F)F)ccnc1CS(=O)c1nc2ccccc2[nH]1 (stereo not given)	inactive	
CC(=O)c1ccccn1	inactive	
C=C(C)C1CC=C(C)CC1 (stereo not given)	inactive	
CN(C)c1nc(N(C)C)nc(N(C)C)n1		0.0258% [at 18.6 µM] and 0.364% [at 3.72 µM]
NNc1ccc(C(=O)O)cc1	inactive	
CC(C)OC(=O)C(C)(C)Oc1ccc(C(=O)c2ccc(Cl)cc2)cc1	inactive	
CCCCOCCOCCO	inactive	
S=C(NC1CCCCC1)NC1CCCCC1	inactive	
CC(C)=CCC/C(C)=C\CO	inactive	
O=C(Nc1ccc([N+](=O)[O-])cc1Cl)c1cc(Cl)ccc1O	inactive	
CC(=O)CC/C=C(\C)CCC=C(C)C	inactive	
CC(C)OC=O	inactive	
CCC(C)(O)CCCC(C)C (stereo not given)	inactive	
CCC(C)OC(=O)c1ccc(O)cc1 (stereo not given)	inactive	
COC(=O)C1=C(C)NC(C)=C(C(=O)OCCN(C)Cc2ccccc2)C1c1cccc([N+](=O)[O-])c1 (stereo not given)	inactive	
CC(=O)O[C@]1(C(C)=O)CC[C@H]2[C@@H]3C=C(Cl)C4=CC(=O)[C@@H]5C[C@@H]5[C@]4(C)[C@H]3CC[C@@]21C	inactive	
OC(CCl)CCl	inactive	
COc1ccccc1/C=C/C=O	inactive	
